Drawing on PubChem BioAssay, this text covers composite z-score for 35 compounds.

Tested on in the first assay: not listed separately
The assay is described as follows: probe aLAP1 signal on lysate-treated microarray – cell lysate, small-molecule microarray, COS7 lysate, primary screen (AID 1124).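 Also: lysate comes from COS7 cells expressing LAP1 and is applied at 0.3 µg/mL; score merges spot fluorescence near 667 nm with signal-to-noise over triplicate slides.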 Conditions: probe aLAP1, fluorescence, higher = more signal.
On to `COc1ccccc1CN1C(=O)c2ccccc2[C@@]2(Cc3ccccc3N(CC(F)(F)F)C2=O)[C@@H]1c1ccc(CO)cc1`, for which the composite z-score worked out at 2.4.

For the compound `CC(C)(C)OC(=O)CC[C@]1(C(=O)NCc2ccccc2)N=C(c2ccc(OCCCO)cc2)O[C@H]1c1ccccc1CN=[N+]=[N-]`, the composite z-score stood at 0.583. Same read-out and setting: the result for `O=C(NCC(F)(F)F)[C@@H]1c2ccccc2C(=O)N(Cc2ccc(OC(F)(F)F)cc2)[C@H]1c1ccc(CO)cc1` reads 0.203. Same read-out and setting: the result for `COc1ccc([Si](C)(C)[C@H]2[C@H](CCn3cc([C@H](O)c4ccccc4)nn3)O[C@@]3(C(=O)N(Cc4ccc(N5C(=O)c6cccc7cccc5c67)cc4)c4ccccc43)[C@@H]2C)cc1` reads 0.838; that for `CCCCCCc1nc(C2CC2)cc2c1[Si](C(C)C)(C(C)C)O[C@H]2c1ccccc1`, 0.649. With `COc1cc2c(cc1OC)CN(C(=O)[C@@H]1[C@H]3C(=O)O[C@H](c4ccccc4)[C@H](c4ccccc4)N3[C@H](c3ccc(OCCO)cc3)[C@@]13C(=O)Nc1ccccc13)CC2`, the composite z-score was 0.141. In turn, `CCOC(=O)C[C@H]1[C@H](OC(=O)c2ccc(C(=O)c3ccccc3)cc2)[C@@H](NC(=O)Cc2ccc(OC)cc2)c2cc(OCCCO)ccc2N1C(=O)c1ccccc1` had a composite z-score of -0.0137. Compound `Cc1cc(C)c(C(O)C2C=CC3C(=O)NC(=O)C3N2Nc2ccc(Cl)cc2Cl)c(C)c1` (stereo not drawn) gave a composite z-score of 0.772.

The test system of another assay is Sam68 (KHDRBS1). In words: compounds binding KHDRBS1 protein – biochemical, small-molecule microarray, 635 nm fluorescence, primary screen (AID 1125).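 Also: score merges 667 nm channel intensity with signal to noise over triplicate slides.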 Conditions: higher = more signal.
Consider `COC(=O)c1c2oc(c1C(=O)OC)C(=O)N(Cc1ccccc1)Cc1cn(nn1)C[C@H](Cc1ccccc1)NC(=O)N[C@H](CO)CC2`, for which the composite z-score was determined as 0.636. Same read-out and setting: the result for `O=C1O[C@H](c2ccccc2)[C@H](c2ccccc2)N2[C@H]1[C@@H](C(=O)Nc1nc3ccccc3s1)[C@]1(C(=O)Nc3ccc(C#CC4(O)CCCCCC4)cc31)[C@H]2c1ccccc1OCCO` reads 1.3.

In the case of `O=C1O[C@@H](c2ccccc2)[C@@H](c2ccccc2)N2[C@@H](c3ccccc3OCCO)[C@]3(C(=O)Nc4ccc(C#CCCO)cc43)[C@@H](C(=O)N3CCCCCCC3)[C@H]12`, the composite z-score turned out to be 1.3. Same read-out and setting: the result for `CC(C)N1CC=CC23O[C@@H]4C=CCOC(=O)[C@@H]4[C@H]2C(=O)N(CCCO)[C@@H]3C1=O` (stereo partly drawn) reads 0.234; that for `COc1ccc([Si](C)(C)[C@@H]2[C@@H](CC(=O)N(CCO)Cc3ccccc3)O[C@]3(C(=O)N(Cc4cccc(N5CCOC5=O)c4)c4ccccc43)[C@H]2C)cc1`, 1.3. In the case of `COC(=O)[C@@]1(Cc2ccc(F)cc2)[C@H]2c3cc(C(=O)N4CCCC4)n(CCN4CNCC4=O)c3C[C@H]2CN1C(=O)c1ccccc1`, the composite z-score came to 0.592.

In turn, `C=C[C@@H](COC(C)=O)N(C(=O)OC(C)(C)C)S(=O)(=O)c1ccc(Br)cc1` had a composite z-score of 0.827. On the same count and under the same terms, as for `CN(C)C(=O)[C@]1(CCS(=O)(=O)c2ccccc2)N=C(c2ccc(OCCCO)cc2)O[C@@H]1c1ccccc1N=[N+]=[N-]`, the figure is 1.29; as for `O=C1NC(=O)C2C1C=CC(C(O)c1ccco1)N2Nc1ccccn1` (stereo not drawn), 0.14. On the same count and under the same terms, the result for `C=CC[C@]1(C(=O)NCCN2CCOCC2)N=C(c2ccc(OCCCO)cc2)O[C@H]1c1ccccc1CN=[N+]=[N-]` reads 0.826; that for `CCOC(=O)C[C@H]1[C@H](OC(=O)c2ccccc2-c2ccccc2)[C@@H](NC(=O)c2ccc(-c3ccccc3)cc2)c2cc(OCCCO)ccc2N1C(=O)c1ccc2ccccc2n1`, 1.06; that for `CCCC[C@@H](O)C1=C(COc2ccccc2)C[C@H]2C(=O)N(C)C(=O)[C@H]2[C@H]1CO`, -0.501. On to `COCCOC(=O)N1C(=O)[C@@]2(c3cc(C#Cc4ccc(OC)cc4)ccc31)[C@H](C(=O)Nc1nc3ccccc3s1)[C@H]1C(=O)O[C@H](c3ccccc3)[C@H](c3ccccc3)N1[C@@H]2c1ccc(O)cc1`, for which the composite z-score came out at 1.33.

Take `COC1OC[C@]2(C)[C@H]3C4=C(CN2C(=O)OC(C)(C)C)[C@H](C)C(CO)C(CO)C4CC[C@@H]13` (stereo partly drawn): the composite z-score came to 1.31.

Turning to `COCCCNC(=O)[C@]1(CCS(=O)(=O)c2ccccc2)N=C(c2ccc(OCCCO)cc2)O[C@@H]1c1ccccc1N=[N+]=[N-]`, the composite z-score was determined as 1.31. The compound `CCCNC(=O)[C@@]1(c2ccc([N+](=O)[O-])cc2)CC(=O)N(C2CCCCC2)[C@@H]1c1ccc(CO)cc1` registered a composite z-score of 1.25.

In the case of `[N-]=[N+]=NCc1ccccc1C[C@@]1(C(=O)N2CCOCC2)N=C(c2ccc(OCCCO)cc2)O[C@@H]1c1ccccc1`, the composite z-score stood at 1.11. On the same count and under the same terms, the result for `NC(N)=NCCCn1cc(CNC(=O)[C@@H](N)Cc2ccccc2)nn1` reads -0.103; that for `COC(=O)[C@@]1(Cc2ccc(OC)cc2)[C@H]2c3cc(C(=O)N(C)C)n(CCO)c3C[C@H]2CN1C(=O)c1ccccc1`, -0.924; that for `COCCCNC(=O)[C@@]1(Cc2ccccc2CN=[N+]=[N-])N=C(c2ccc(OCCCO)cc2)O[C@H]1c1ccccc1`, 1.3.

As to `C=C[C@@H](OC)[C@H](OC(=O)Nc1ccc(SC)cc1)c1ccc(O)c(F)c1`, the composite z-score worked out at 1.07. The same measure, in the same setting: the result for `CCCCCCCCCCC(O)C1C=CC2C(=O)N(C)C(=O)C2N1Nc1ccc([N+](=O)[O-])cc1[N+](=O)[O-]` (stereo not drawn) reads 1.11; that for `O=C(NCc1ccccc1)[C@@H]1c2ccccc2C(=O)N(Cc2ccccc2C(F)(F)F)[C@H]1c1ccc(CO)cc1`, 0.227. On the same count and under the same terms, the result for `COCCOC(=O)N1C(=O)[C@@]2(c3cc(C#CCCO)ccc31)[C@H](C(=O)Nc1nc3ccccc3s1)[C@H]1C(=O)O[C@H](c3ccccc3)[C@H](c3ccccc3)N1[C@@H]2c1ccccc1OCCO` reads 1.29. Still for that read-out and setting: the result for `COCCOC(=O)N1C(=O)[C@@]2(c3cc(C#CCC(C(=O)OC)C(=O)OC)ccc31)[C@H](C(=O)N1CCc3cc(OC)c(OC)cc3C1)[C@H]1C(=O)O[C@H](c3ccccc3)[C@H](c3ccccc3)N1[C@@H]2c1ccc(OCCO)cc1` reads 1.29.

The compound `COc1ccc(CCNC(=O)[C@@]2(Sc3ccc(C)cc3)CC(=O)N(C3Cc4ccccc4C3)[C@@H]2c2ccc(CO)cc2)cc1` returned a composite z-score of 1.3.

Take `CC1=C([C@H](O)CCc2ccccc2)[C@H](CO)[C@@H]2C(=O)N(C)C(=O)[C@@H]2C1`: the composite z-score was found to be 0.535. Same read-out and setting: as for `COc1ccccc1CN1C(=O)c2ccccc2[C@@]2(Cc3ccccc3N(CC(F)(F)F)C2=O)[C@@H]1c1ccc(CO)cc1`, the figure is 0.707. Still for that read-out and setting: the result for `CC(C)(C)OC(=O)CC[C@]1(C(=O)NCc2ccccc2)N=C(c2ccc(OCCCO)cc2)O[C@H]1c1ccccc1CN=[N+]=[N-]` reads 1.3. On to `O=C(NCC(F)(F)F)[C@@H]1c2ccccc2C(=O)N(Cc2ccc(OC(F)(F)F)cc2)[C@H]1c1ccc(CO)cc1`, for which the composite z-score stood at 0.761. Same read-out and setting: the result for `COc1ccc([Si](C)(C)[C@H]2[C@H](CCn3cc([C@H](O)c4ccccc4)nn3)O[C@@]3(C(=O)N(Cc4ccc(N5C(=O)c6cccc7cccc5c67)cc4)c4ccccc43)[C@@H]2C)cc1` reads 0.131; that for `CCCCCCc1nc(C2CC2)cc2c1[Si](C(C)C)(C(C)C)O[C@H]2c1ccccc1`, -0.698. As for `COc1cc2c(cc1OC)CN(C(=O)[C@@H]1[C@H]3C(=O)O[C@H](c4ccccc4)[C@H](c4ccccc4)N3[C@H](c3ccc(OCCO)cc3)[C@@]13C(=O)Nc1ccccc13)CC2`, the composite z-score is 1.31. The same measure, in the same setting: the result for `CCOC(=O)C[C@H]1[C@H](OC(=O)c2ccc(C(=O)c3ccccc3)cc2)[C@@H](NC(=O)Cc2ccc(OC)cc2)c2cc(OCCCO)ccc2N1C(=O)c1ccccc1` reads 0.428; that for `Cc1cc(C)c(C(O)C2C=CC3C(=O)NC(=O)C3N2Nc2ccc(Cl)cc2Cl)c(C)c1` (stereo not drawn), 1.1.
